# Measured values as given in PubChem BioAssay AID1508601 (ICCB-Longwood Screening Facility, Harvard Medical School, 2020).
# About 85 (1%) of roughly 5,700 compounds were called active. The sample holds actives, similar compounds and a random draw of the others, so the mix is not that of the screen. Cut-off read from the data, not from the text of the source: active = p53-positive nuclei above about 36% (passing the limit was not always enough); inactive = the rest.
# Tests used:
# [1] = p53 stabilisation in HPV-positive human cells, imaging, p53-positive nuclei imaging, 24 h, 48 h (AID 1508601); conditions: 24/48 h
# [2] = molecular target: Cellular tumor antigen p53 (Homo sapiens) (UniProt P04637); experiment: as above; conditions: 24/48 h, stronger effect = higher value
# [3] = measured here: cell number at 24 h, Library stock concentration: 10 mM
# [4] = measured here: cell number at 48 h, Library stock concentration: 10 mM
# [5] = Library stock concentration: 10 mM
# [6] = measured here: p53 positive nuclei at 24 h, Library stock concentration: 10 mM
# [7] = measured here: cell number at 24 h, concentration not given here
# [8] = measured here: cell number at 48 h, concentration not given here
# [9] = measured here: p53 positive nuclei at 24 h, concentration not given here
# Chain of Cellular tumor antigen p53 (Homo sapiens) (P04637 whole entry, looked up): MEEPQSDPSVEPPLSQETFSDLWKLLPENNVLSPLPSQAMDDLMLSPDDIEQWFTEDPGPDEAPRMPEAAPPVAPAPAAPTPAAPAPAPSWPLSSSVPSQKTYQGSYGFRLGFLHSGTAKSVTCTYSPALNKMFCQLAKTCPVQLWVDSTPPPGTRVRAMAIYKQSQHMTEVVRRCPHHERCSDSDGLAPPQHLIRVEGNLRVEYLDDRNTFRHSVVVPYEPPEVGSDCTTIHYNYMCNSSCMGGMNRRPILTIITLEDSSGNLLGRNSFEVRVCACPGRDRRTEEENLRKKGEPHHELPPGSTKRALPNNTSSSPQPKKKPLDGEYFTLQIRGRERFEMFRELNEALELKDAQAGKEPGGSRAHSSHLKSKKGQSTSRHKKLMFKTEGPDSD
compound,measurement,setting,value
Cc1sc2c(c1C)C(c1ccc(Cl)cc1)=NC(CC(=O)Nc1ccc(O)cc1)c1nnc(C)n1-2 (stereo not drawn),"nuclei count, normalised","[1]; measured here: cell number at 24 h, Library stock concentration: 80 uM",110%
same,"nuclei count, normalised","[1]; measured here: cell number at 24 h, Library stock concentration: 400 uM",120%
same,"nuclei count, normalised","[1]; measured here: cell number at 24 h, Library stock concentration: 2 mM",113%
same,"nuclei count, normalised","[1]; measured here: cell number at 24 h, Library stock concentration: 3.33 mM",119%
same,"nuclei count, normalised",[1]; [3],114%
same,"nuclei count, normalised","[1]; measured here: cell number at 48 h, Library stock concentration: 80 uM",108%
same,"nuclei count, normalised","[1]; measured here: cell number at 48 h, Library stock concentration: 400 uM",119%
same,"nuclei count, normalised","[1]; measured here: cell number at 48 h, Library stock concentration: 2 mM",111%
same,"nuclei count, normalised","[1]; measured here: cell number at 48 h, Library stock concentration: 3.33 mM",117%
same,"nuclei count, normalised",[1]; [4],109%
same,"p53-positive nuclei, normalised",[2]; Library stock concentration: 80 uM,0.0544% (inactive)
same,"p53-positive nuclei, normalised",[2]; Library stock concentration: 400 uM,0.0288% (inactive)
same,"p53-positive nuclei, normalised",[2]; Library stock concentration: 2 mM,3.49% (inactive)
same,"p53-positive nuclei, normalised",[2]; Library stock concentration: 3.33 mM,3.67% (inactive)
same,"p53-positive nuclei, normalised",[2]; [5],9.67% (inactive)
same,"p53-positive nuclei, normalised","[2]; measured here: p53 positive nuclei at 24 h, Library stock concentration: 80 uM",0.123%
same,"p53-positive nuclei, normalised","[2]; measured here: p53 positive nuclei at 24 h, Library stock concentration: 400 uM",0.712%
same,"p53-positive nuclei, normalised","[2]; measured here: p53 positive nuclei at 24 h, Library stock concentration: 2 mM",19.6%
same,"p53-positive nuclei, normalised","[2]; measured here: p53 positive nuclei at 24 h, Library stock concentration: 3.33 mM",10.4%
same,"p53-positive nuclei, normalised",[2]; [6],46.6%
CCCCC/C=C\C/C=C\C/C=C\C/C=C\CCCC(=O)N[C@@H](CO)C(=O)O,"nuclei count, normalised",[1]; [7],108%
same,"nuclei count, normalised",[1]; [8],107%
same,"p53-positive nuclei, normalised",[2]; concentration not given here,0.0364% (inactive)
same,"p53-positive nuclei, normalised",[2]; [9],-0.0848%
C=C(C)[C@@H]1CCC(C)=C[C@H]1c1c(OC)cc(CCCCC)cc1OC,"nuclei count, normalised",[1]; [7],107%
same,"nuclei count, normalised",[1]; [8],109%
same,"p53-positive nuclei, normalised",[2]; concentration not given here,0.00281% (inactive)
same,"p53-positive nuclei, normalised",[2]; [9],-0.021%
CCCCC/C=C\C/C=C\C/C=C\C/C=C\CCCC(=O)NC1CC1,"nuclei count, normalised",[1]; [7],110%
same,"nuclei count, normalised",[1]; [8],110%
same,"p53-positive nuclei, normalised",[2]; concentration not given here,-0.0789% (inactive)
same,"p53-positive nuclei, normalised",[2]; [9],-0.0843%
CO[C@H]1[C@H](O)[C@@H](O[C@H]2CC[C@]3(C=O)C4CC[C@]5(C)[C@@H](C6=CC(=O)OC6)CC[C@]5(O)C4CC[C@@H]3C2)O[C@@H](C)[C@@H]1O (stereo partly drawn),"nuclei count, normalised",[1]; [7],35.5%
same,"nuclei count, normalised",[1]; [8],25.2%
same,"p53-positive nuclei, normalised",[2]; concentration not given here,50.3% (active)
same,"p53-positive nuclei, normalised",[2]; [9],2.96%
C[C@@H]1O[C@@H](O[C@H]2CC[C@]3(C=O)C4CC[C@]5(C)[C@@H](C6=CC(=O)OC6)CC[C@]5(O)C4CC[C@]3(O)C2)[C@H](O)[C@H](O)[C@H]1O (stereo partly drawn),"nuclei count, normalised",[1]; [7],35.2%
same,"nuclei count, normalised",[1]; [8],23.7%
same,"p53-positive nuclei, normalised",[2]; concentration not given here,28.5% (inactive)
same,"p53-positive nuclei, normalised",[2]; [9],2.41%
CC1OC(O[C@H]2CC[C@@]3(C)[C@@H](CC[C@@H]4[C@H]3CC[C@]3(C)[C@@H](C5=CC(=O)OC5)CC[C@]43O)C2)CC(O)C1O (stereo partly drawn),"nuclei count, normalised","[1]; measured here: cell number at 24 h, Library stock concentration: 500 nM",65.6%
same,"nuclei count, normalised","[1]; measured here: cell number at 24 h, Library stock concentration: 1.5 uM",57.4%
same,"nuclei count, normalised","[1]; measured here: cell number at 24 h, Library stock concentration: 4.6 uM",53%
same,"nuclei count, normalised","[1]; measured here: cell number at 24 h, Library stock concentration: 13.7 uM",48.6%
same,"nuclei count, normalised","[1]; measured here: cell number at 24 h, Library stock concentration: 41 uM",45.4%
same,"nuclei count, normalised","[1]; measured here: cell number at 24 h, Library stock concentration: 123 uM",41.8%
same,"nuclei count, normalised","[1]; measured here: cell number at 24 h, Library stock concentration: 370 uM",40.1%
same,"nuclei count, normalised","[1]; measured here: cell number at 24 h, Library stock concentration: 1.111 mM",41.7%
same,"nuclei count, normalised","[1]; measured here: cell number at 24 h, Library stock concentration: 3.333 mM",42.7%
same,"nuclei count, normalised",[1]; [3],42.7%
same,"nuclei count, normalised","[1]; measured here: cell number at 48 h, Library stock concentration: 500 nM",46.8%
same,"nuclei count, normalised","[1]; measured here: cell number at 48 h, Library stock concentration: 1.5 uM",37.2%
same,"nuclei count, normalised","[1]; measured here: cell number at 48 h, Library stock concentration: 4.6 uM",33.8%
same,"nuclei count, normalised","[1]; measured here: cell number at 48 h, Library stock concentration: 13.7 uM",32.8%
same,"nuclei count, normalised","[1]; measured here: cell number at 48 h, Library stock concentration: 41 uM",29.8%
same,"nuclei count, normalised","[1]; measured here: cell number at 48 h, Library stock concentration: 123 uM",30.1%
same,"nuclei count, normalised","[1]; measured here: cell number at 48 h, Library stock concentration: 370 uM",27.4%
same,"nuclei count, normalised","[1]; measured here: cell number at 48 h, Library stock concentration: 1.111 mM",28.3%
same,"nuclei count, normalised","[1]; measured here: cell number at 48 h, Library stock concentration: 3.333 mM",30.1%
same,"nuclei count, normalised",[1]; [4],29%
same,"p53-positive nuclei, normalised",[2]; Library stock concentration: 500 nM,1.14% (inactive)
same,"p53-positive nuclei, normalised",[2]; Library stock concentration: 1.5 uM,2.17% (inactive)
same,"p53-positive nuclei, normalised",[2]; Library stock concentration: 4.6 uM,5.96% (inactive)
same,"p53-positive nuclei, normalised",[2]; Library stock concentration: 13.7 uM,13.9% (inactive)
same,"p53-positive nuclei, normalised",[2]; Library stock concentration: 41 uM,17.9% (inactive)
same,"p53-positive nuclei, normalised",[2]; Library stock concentration: 123 uM,17.3% (inactive)
same,"p53-positive nuclei, normalised",[2]; Library stock concentration: 370 uM,15.8% (inactive)
same,"p53-positive nuclei, normalised",[2]; Library stock concentration: 1.111 mM,18.6% (inactive)
same,"p53-positive nuclei, normalised",[2]; Library stock concentration: 3.333 mM,15.3% (inactive)
same,"p53-positive nuclei, normalised",[2]; [5],14% (inactive)
same,"p53-positive nuclei, normalised","[2]; measured here: p53 positive nuclei at 24 h, Library stock concentration: 500 nM",0.0832%
same,"p53-positive nuclei, normalised","[2]; measured here: p53 positive nuclei at 24 h, Library stock concentration: 1.5 uM",0.441%
same,"p53-positive nuclei, normalised","[2]; measured here: p53 positive nuclei at 24 h, Library stock concentration: 4.6 uM",2.38%
same,"p53-positive nuclei, normalised","[2]; measured here: p53 positive nuclei at 24 h, Library stock concentration: 13.7 uM",2.28%
same,"p53-positive nuclei, normalised","[2]; measured here: p53 positive nuclei at 24 h, Library stock concentration: 41 uM",1.13%
same,"p53-positive nuclei, normalised","[2]; measured here: p53 positive nuclei at 24 h, Library stock concentration: 123 uM",0.939%
same,"p53-positive nuclei, normalised","[2]; measured here: p53 positive nuclei at 24 h, Library stock concentration: 370 uM",1.03%
same,"p53-positive nuclei, normalised","[2]; measured here: p53 positive nuclei at 24 h, Library stock concentration: 1.111 mM",1.24%
same,"p53-positive nuclei, normalised","[2]; measured here: p53 positive nuclei at 24 h, Library stock concentration: 3.333 mM",1.62%
same,"p53-positive nuclei, normalised",[2]; [6],0.952%
O=c1c2cc(F)ccc2ncn1Cc1cn2ccccc2n1,"nuclei count, normalised",[1]; [7],98.7%
same,"nuclei count, normalised",[1]; [8],106%
same,"p53-positive nuclei, normalised",[2]; concentration not given here,-0.262% (inactive)
same,"p53-positive nuclei, normalised",[2]; [9],-0.23%
CCCCC/C=C\C/C=C\C/C=C\C/C=C\CCCC(=O)NC,"nuclei count, normalised",[1]; [7],104%
same,"nuclei count, normalised",[1]; [8],99.6%
same,"p53-positive nuclei, normalised",[2]; concentration not given here,0.0321% (inactive)
same,"p53-positive nuclei, normalised",[2]; [9],-0.0963%
